Measured values: PubChem BioAssay AID1224854 (National Center for Advancing Translational Sciences (NCATS), 2016)
Records with an inconclusive call do not appear. A number with no mark means an inactive call. Activity calls are given as the source filed them. The call rests on the fitted dose curve; in most records, active means well fitted activation curve with a large enough effect; inconclusive means small, poorly fitted or top-dose-only effect; inactive means flat fitted curve, though single readings scatter.

assay: Cell viability assay for measurement of the protective activity of small molecules against cell death caused by Zika virus infection in human astrocytoma cells; details: SNB-19 Zika virus cytoprotection, ATP luminescence, 72 h; series mostly up to 46.1 µM; protection from virus-induced cell death: at the top concentration
Summary of the method: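 Percent inhibition of Zika-induced cell death derived from ATP-content luminescence after 72 h at 37 C. Compounds were added to SNB-19 cells 1 h before virus at 2 FFU/cell.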

**Q.** With `Oc1cc(O)cc(/C=C/c2ccc(O)c(O)c2)c1` as the compound, how does the “protection from virus-induced cell death” value read?
**A.** -15.2%

**Q.** With `OCc1ccc(-c2ccc(-c3ccc(CO)s3)o2)s1` as the compound, how does the “protection from virus-induced cell death” value read?
**A.** 4.23%

**Q.** Which Potency does the source give for `CCC(C)SSc1ncc[nH]1` (centres undefined) here?
**A.** 24.5 µM (active)

**Q.** With `CCOCCOC(=O)/C=C/c1ccc(OC)cc1` as the compound, how does the “protection from virus-induced cell death” value read?
**A.** 0.0435%

**Q.** Which “protection from virus-induced cell death” value does the source give for `O=c1c(-c2ccc(O)cc2)coc2cc(O)ccc12` here?
**A.** -12.4%

**Q.** With `N#CC1(c2ccc(NC(=O)c3cccnc3NCc3ccncc3)cc2)CCCC1` as the compound, how does the “protection from virus-induced cell death” value read?
**A.** 6.68%

**Q.** With `Cc1ccc(O)c(-n2nc3ccccc3n2)c1` as the compound, how does the “protection from virus-induced cell death” value read?
**A.** -2.26%

**Q.** Which “protection from virus-induced cell death” value does the source give for `O=C(C=CC=Cc1ccc2c(c1)OCO2)N1CCCCC1` here?
**A.** 1.16%

**Q.** For `CC(C(=O)O)c1ccc(C(=O)c2ccccc2)s1` (centres undefined), which “protection from virus-induced cell death” value is on record?
**A.** -3.16%

**Q.** With `Nc1nc2ccc([N+](=O)[O-])cc2s1` as the compound, how does the “protection from virus-induced cell death” value read?
**A.** 9.51% [at 88.3 µM]

**Q.** With `COCCn1c2c([n+](Cc3cnccn3)c1C)C(=O)c1ccccc1C2=O` as the compound, how does the “protection from virus-induced cell death” value read?
**A.** -22.2%

**Q.** Which “protection from virus-induced cell death” value does the source give for `CC(C)c1ccc2oc3nc(N)c(C(=O)O)cc3c(=O)c2c1` here?
**A.** -20.4%

**Q.** With `Cc1c(NC(=O)c2ccc(C(C)(C)C)cc2)cccc1-c1cn(C)c(=O)c(Nc2ccc(C(=O)N3CCOCC3)cc2)n1` as the compound, how does the Potency read?
**A.** 21.8 µM (active)

**Q.** With `C[C@H](NC(=O)C(=O)Nc1ccccc1C(C)(C)C)C(=O)N[C@@H](CC(=O)O)C(=O)COc1c(F)c(F)cc(F)c1F` as the compound, how does the Potency read?
**A.** 0.489 µM (active)

**Q.** Which “protection from virus-induced cell death” value does the source give for `c1ccc(CCNc2nc(-c3ccccc3)cs2)cc1` here?
**A.** 2.69%

**Q.** With `CNC1[C@H](O)C(O[C@@H]2C(O)C(O[C@H]3O[C@H]([C@@H](C)NC)CC[C@H]3N)[C@@H](N)C[C@H]2N)OC[C@]1(C)O` (some centres undefined) as the compound, how does the “protection from virus-induced cell death” value read?
**A.** 4.71%

**Q.** For `CC(=O)Oc1ccccc1C(=O)Nc1ncc([N+](=O)[O-])s1`, which Potency is on record?
**A.** 31.6 µM (active)

**Q.** With `O=C(O)Cc1ccc(-c2ccccc2)cc1` as the compound, how does the “protection from virus-induced cell death” value read?
**A.** 3.6%

**Q.** Which “protection from virus-induced cell death” value does the source give for `CN1CCN(c2cc3c(nn2)Oc2ccccc2N3C)CC1` here?
**A.** -0.644% [at 23.8 µM]

**Q.** With `C=C1C(=O)[C@@]23C(CC[C@@H]1[C@H]2O)[C@@]12CO[C@]3(O)[C@@H](O)[C@@H]1C(C)(C)CC[C@@H]2O` (some centres undefined) as the compound, how does the “protection from virus-induced cell death” value read?
**A.** -16.5%

**Q.** Which “protection from virus-induced cell death” value does the source give for `CS(=O)(=O)c1ccc(-c2cn3ccccc3n2)cc1` here?
**A.** -14.4%

**Q.** Which “protection from virus-induced cell death” value does the source give for `CCCCCCCCCCCC(=O)[O][Sn]([CH2]CCC)([CH2]CCC)[O]C(=O)CCCCCCCCCCC` here?
**A.** -1.87%

**Q.** With `Nc1ncnc2c1ncn2[C@@H]1O[C@@H](CO)[C@H](O)[C@H]1O` as the compound, how does the “protection from virus-induced cell death” value read?
**A.** 1.36% [at 23.8 µM]

**Q.** With `Nc1ccc(O)c(C(=O)O)c1` as the compound, how does the “protection from virus-induced cell death” value read?
**A.** -6.75%

**Q.** With `O=C1c2ccccc2-[n+]2ccc3c([nH]c4ccccc43)c21` as the compound, how does the “protection from virus-induced cell death” value read?
**A.** -21%

**Q.** With `Cc1ccc2c(n1)Oc1ccc(C(C)C(=O)OCC(=O)N(C)C)cc1C2` (centres undefined) as the compound, how does the “protection from virus-induced cell death” value read?
**A.** -4.14%

**Q.** Which Potency does the source give for `COc1cc(NC(C)CCCN)c2ncccc2c1` (centres undefined) here?
**A.** 17.3 µM (active)

**Q.** With `O=C(Nc1ncc([N+](=O)[O-])s1)c1cccs1` as the compound, how does the “protection from virus-induced cell death” value read?
**A.** -5.39%

**Q.** With `NC(N)=NN=C(/C=C/c1ccc([N+](=O)[O-])o1)/C=C/c1ccc([N+](=O)[O-])o1` as the compound, how does the “protection from virus-induced cell death” value read?
**A.** -21.8%

**Q.** With `COc1ccc(/C=C/C(=O)Nc2ccccc2C(=O)O)cc1OC` as the compound, how does the “protection from virus-induced cell death” value read?
**A.** -8.74%

**Q.** Which “protection from virus-induced cell death” value does the source give for `O=C(Nc1ccc(C(=O)O)c(O)c1)c1ccccc1` here?
**A.** 12.3%

**Q.** With `CC=CC[C@@H](C)C(=O)[C@H]1C(=O)N[C@@H](C(C)C)C(=O)N(C)CC(=O)N(C)[C@@H](CC(C)C)C(=O)N[C@@H](C(C)C)C(=O)N(C)[C@@H](CC(C)C)C(=O)N[C@@H](C)C(=O)N[C@H](C)C(=O)N(C)[C@@H](CC(C)C)C(=O)N(C)[C@@H](CC(C)C)C(=O)N(C)[C@@H](C(C)C)C(=O)N1C` as the compound, how does the “protection from virus-induced cell death” value read?
**A.** -7.94%

**Q.** For `O=c1cc(-c2ccccc2)oc2cc(O)c(O)c(O)c12`, which “protection from virus-induced cell death” value is on record?
**A.** -7.06%

**Q.** For `O=C(OCc1ccccc1)c1ccc(O)cc1`, which “protection from virus-induced cell death” value is on record?
**A.** 10.1%
